# In PubChem BioAssay (NCATS):
# Inconclusive results are not listed. The source made the active and inactive calls. Calls follow the shape of the dose curve; as a rule, active = well fitted curve in the direction sought with a large enough effect in the signal ratio, with a control signal flat (not every such curve was filed as active); inconclusive = small, poorly fitted or top-dose-only effect, or effect the other way, or a change in a side signal; inactive = no such curve, though single readings can be large or run the other way; the % refers to the signal ratio.
# Target: Androgen receptor (Homo sapiens) (UniProt P10275)
# Sequence (P10275 whole entry, looked up): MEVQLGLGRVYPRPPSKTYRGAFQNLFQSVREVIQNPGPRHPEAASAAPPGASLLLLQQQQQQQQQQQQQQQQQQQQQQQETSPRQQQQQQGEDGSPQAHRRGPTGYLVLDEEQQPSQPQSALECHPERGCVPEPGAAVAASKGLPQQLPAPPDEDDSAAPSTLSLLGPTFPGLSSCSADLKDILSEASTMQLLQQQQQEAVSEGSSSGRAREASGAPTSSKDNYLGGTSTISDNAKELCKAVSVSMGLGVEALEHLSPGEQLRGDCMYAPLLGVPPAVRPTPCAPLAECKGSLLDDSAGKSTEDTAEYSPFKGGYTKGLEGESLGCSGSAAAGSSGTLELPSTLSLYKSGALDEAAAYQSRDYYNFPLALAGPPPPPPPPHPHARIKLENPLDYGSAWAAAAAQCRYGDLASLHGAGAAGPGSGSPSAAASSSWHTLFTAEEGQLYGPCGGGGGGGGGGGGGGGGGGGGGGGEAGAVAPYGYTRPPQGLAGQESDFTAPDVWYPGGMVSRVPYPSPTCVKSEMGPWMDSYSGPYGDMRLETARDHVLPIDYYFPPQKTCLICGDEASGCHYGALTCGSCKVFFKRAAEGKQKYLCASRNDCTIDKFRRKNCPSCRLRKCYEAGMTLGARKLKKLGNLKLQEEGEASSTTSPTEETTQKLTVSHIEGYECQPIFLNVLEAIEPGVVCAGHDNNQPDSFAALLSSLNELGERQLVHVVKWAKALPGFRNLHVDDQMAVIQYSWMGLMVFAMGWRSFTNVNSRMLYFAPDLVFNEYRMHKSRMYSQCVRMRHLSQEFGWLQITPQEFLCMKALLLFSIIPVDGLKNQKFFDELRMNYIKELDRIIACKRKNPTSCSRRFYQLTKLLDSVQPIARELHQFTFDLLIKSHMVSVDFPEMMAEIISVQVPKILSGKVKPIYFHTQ
# Assay: qHTS assay for small molecule antagonists of androgen receptor signaling (AID 588516)
# Conditions: AR-UAS-bla HEK293, beta-lactamase ratio, antagonist mode, 16 h; series mostly up to 76.8 µM
# Procedure, shortened: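 AR-UAS-bla GripTite HEK 293 cells (2000/well) treated with compound titrations plus 10 nM R1881 for 16 h at 37C. Beta-lactamase read by CCF4 FRET (460/530 nm); IC50 from Hill fits, normalized to R1881 and DMSO control wells.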
smiles,measurement,value
CC1=C2[C@H](/C=C(\C)C(=O)O)CC[C@@H](C)[C@H]2CC1,outcome,inactive
